In all, about 330,000 compounds went through this assay and about 10,000 (3%) were called active.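 The calls were made as follows: active = inhibition of at least 50% at 8 µM in the primary screen; inactive = the rest.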 The entries come from a sample that favours actives as a whole.
target: Protein Mdm4 (Homo sapiens) + E3 ubiquitin-protein ligase Mdm2 (Homo sapiens) (UniProt O15151+Q00987); test: inhibitors of human Mdm2-MdmX association, primary screen, cell-based, luminescence, split luciferase, SaOS-2, uHTS (AID 485346); settings: SaOS-2 split-luciferase Mdm2/MdmX complementation, at 8 µM, stronger effect = higher value
Sequence (O15151 whole entry, looked up): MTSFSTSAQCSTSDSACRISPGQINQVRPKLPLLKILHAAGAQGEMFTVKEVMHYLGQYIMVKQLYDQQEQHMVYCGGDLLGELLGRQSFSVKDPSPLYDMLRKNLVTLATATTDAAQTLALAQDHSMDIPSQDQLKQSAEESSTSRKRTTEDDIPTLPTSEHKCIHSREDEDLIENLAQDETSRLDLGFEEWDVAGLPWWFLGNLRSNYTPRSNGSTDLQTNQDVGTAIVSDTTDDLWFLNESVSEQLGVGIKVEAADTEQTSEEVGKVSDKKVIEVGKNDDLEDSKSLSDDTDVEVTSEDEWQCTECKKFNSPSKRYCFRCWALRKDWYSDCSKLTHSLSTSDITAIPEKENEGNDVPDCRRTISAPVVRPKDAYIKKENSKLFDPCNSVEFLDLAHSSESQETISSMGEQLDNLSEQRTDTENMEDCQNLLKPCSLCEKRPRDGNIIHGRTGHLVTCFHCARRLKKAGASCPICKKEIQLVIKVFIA
Sequence (Q00987 whole entry, looked up): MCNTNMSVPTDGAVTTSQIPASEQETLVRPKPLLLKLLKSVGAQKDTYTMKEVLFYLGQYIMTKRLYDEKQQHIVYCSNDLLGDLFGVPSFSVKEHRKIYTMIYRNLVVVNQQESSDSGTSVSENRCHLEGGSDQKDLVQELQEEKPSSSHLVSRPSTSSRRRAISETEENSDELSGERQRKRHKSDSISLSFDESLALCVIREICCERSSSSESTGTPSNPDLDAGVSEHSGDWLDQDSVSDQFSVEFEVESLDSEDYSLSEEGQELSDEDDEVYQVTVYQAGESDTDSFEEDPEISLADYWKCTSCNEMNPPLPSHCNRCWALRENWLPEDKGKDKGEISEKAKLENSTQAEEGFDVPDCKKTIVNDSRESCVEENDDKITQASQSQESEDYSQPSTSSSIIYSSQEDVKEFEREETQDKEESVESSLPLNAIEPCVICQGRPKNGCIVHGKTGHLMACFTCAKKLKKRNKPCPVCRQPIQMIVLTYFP

inhibition, active:
O=C(NC(=O)c1ccccc1N1CCCCC1)Nc1ccc(Br)cc1 51.5%, Cc1cccc(NC(=O)c2nc(S(=O)(=O)Cc3ccccc3)ncc2Cl)c1 97.5%, CCCn1nc(C(=O)Nc2ccc3nc(C)sc3c2)c2ccccc2c1=O 65.5%, NS(=O)(=O)c1ccc(N=Nc2c(O)[nH]c3ccc(Br)cc23)cc1 53.6%, Cc1cc(C(=O)NC2CCCc3c2cnn3-c2cccc(C)c2C)c(C)o1 (centres undefined) 68%, COc1cccc(CNCCc2c[nH]c3ccccc23)c1OCc1ccccc1F 92.8%

inhibition, inactive:
CCCN(CCC)c1nc2c(C)cccn2c(=O)c1/C=C1/SC(=S)N(Cc2ccco2)C1=O 2.98%, COc1ccc(/C=N/Nc2cc(N3CCOCC3)nc(C)n2)c(OC)c1 19.1%, COc1ccc(NC(=O)NC2CC3CCCC(C2)N3Cc2ccccc2)cc1 (centres undefined) 5.4%, CCN(CC)CCn1cnc2c1c(=O)n(CCOC(=O)c1cc(OC)c(OC)c(OC)c1)c(=O)n2C 11.6%, O=C(NCc1ccc2c(c1)OCO2)c1c(O)nc2sccn2c1=O 16.7%, Nc1nnnn1CC(=O)N/N=C/c1ccc(-c2cccc(Cl)c2)o1 0.676%, Cc1ncn2cc(-c3ccc(Cl)cc3Cl)[nH]c(=O)c12 7.48%, CC(C)=CCc1c(O)c(CC=C(C)C)c2occ(-c3ccc(O)cc3)c(=O)c2c1O 45.8%, COc1ccc(OC)c(S(=O)(=O)n2c([N+](=O)[O-])cnc2C)c1 22.7%, Cc1ccc(C)c(NS(=O)(=O)c2c(C)[nH]c(C)c2C(=O)N2CCCCC2)c1 -0.656%, CC1CCN(CCCNC(=O)CN2C(=O)CSc3ccc(S(=O)(=O)N4CCCCC4)cc32)CC1 13%, NC(=O)c1nsc(C(=O)N(CC(=O)NCc2ccc(F)cc2)Cc2ccco2)c1N 9.54%, COc1cc(/C=C/C(=O)OCC(=O)c2ccccc2)cc(OC)c1OC 20.5%, C=CCn1c2ccccc2c2nnc(SCc3[nH]c(=O)[nH]c3C(=O)CCCCC(=O)OCC)nc21 26.8%, CN=c1scc(-c2cc(OC)ccc2OC)n1/N=C/c1c(C)[nH]c2ccccc12 20.3%, Cc1cc(C)n2nc(C(=O)OC(C)C(=O)c3cc(C)c(C)cc3C)nc2n1 (centres undefined) 1.62%, CCOC(=O)c1cnn(Cc2ccccc2Cl)c1N -23.4%, COc1cccc(CNn2cn[nH]c2=S)c1OCc1ccccc1 24.6%
